Experiment: activators of LNCaP cell differentiation, retest, confirmation, side scatter shift, flow cytometry (AID 1069);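 also: LNCaP human prostate cancer cells in low-serum medium with charcoal-stripped FBS; percent of cells with raised granularity gated so DMSO controls show 10%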
Details: 4 d, side scatter shift, at 10 µM, stronger effect = higher value

Compound	side scatter shift
O=C(CCn1c(=O)[nH]c2ccccc2c1=O)NCCCN1CCN(c2cccc(Cl)c2)CC1	11.1%
COc1ccc2c(c1OC)C(=O)N(C(C)C(=O)O)C2=O (configuration not stated)	5.3%
COc1ccc(Nc2nc(N)nc(CN3CCC(Cc4ccccc4)CC3)n2)cc1	33.3%
CCOC(=O)C1=C(C)Nc2nc(SC)nn2C1c1ccc(C(=O)OC)cc1 (configuration not stated)	7.15%
Cn1nc(-c2ccc(Cl)cc2)c2cc(C(=O)NCCN3CCOCC3)sc21	5.2%
O=C(NCCCN1CCN(c2cccc(Cl)c2)CC1)c1ccc(N2CCCC2=O)cc1	10.1%
COc1ccc(S(=O)(=O)Nc2ccc(F)c(Cl)c2)cc1OC	6.75%
CCOC(=O)C1CCN(S(=O)(=O)c2ccc(-c3nc4ccccc4s3)s2)CC1	7.85%
Oc1c(CN2CCCCC2)cc(COCc2ccccc2)c2cccnc12	51.2%
CC(C)N1CCC2(CC1)N=C(c1ccc3c(c1)OCO3)CC(c1cc(Cl)ccc1O)N2 (configuration not stated)	18.8%
O=C(NCCCN1CCN(c2ccccc2F)CC1)C1CCN(S(=O)(=O)N2CCOCC2)CC1	7.2%
Cc1oc(-c2ccc(Cl)cc2)nc1CN1CCCC(C(=O)N2CCN(C(=O)c3ccco3)CC2)C1 (configuration not stated)	3.65%
Cc1ccc2[nH]c(=O)c3cc(C(=O)N(C)Cc4ccco4)sc3c2c1	11.1%
CCc1ncc(C(O)c2cccc(OC)c2OC)n1C (configuration not stated)	5.25%
Cc1cccc(N2CCN(C(=O)CCNC(=O)Cn3ccc4ccccc4c3=O)CC2)c1C	2%
COc1ccccc1N1CCN(c2nc3ccccc3nc2C(C#N)C(=O)OC(C)C)CC1 (configuration not stated)	21.1%
O=C(NCc1ccc(Cl)cc1)c1noc2c1CCCC2	3.3%
